Reference: PubChem BioAssay (Tox21)
Several values for one entry are separate records, joined by “and”; a condition that tells them apart may be missing. Equal entries are not always repeated. Records with an inconclusive call do not appear. A number with no mark means an inactive call. Activity calls are given as the source filed them. The call rests on the fitted dose curve; in most records, active means well fitted activation curve with a large enough effect in the repeat runs; inconclusive means weak or mixed curves; inactive means flat fitted curve, though single readings scatter.

test: A CellTox Green Cytotoxicity Assay to monitor cytotoxicity in HEK293 cells - 24 hour (AID 1224875); settings: CellTox Green fluorescence; series mostly up to 76.8 µM; activity change: at the top concentration; further: nearly all actives have a fitted effect of over 45% in size
Excerpt: National Center for Advancing Translational Sciences [NCATS]
NIH Chemical Genomics Center [NCGC]
U.S. Environmental Protection Agency [EPA]
National Institutes of Environmental Health Sciences [NIEHS]
National Toxicology Program [NTP]
Cell-based models are critical for drug discovery. Determining the natural cytotoxic effects resulting from test compounds is an essential research activity. A CellTox Green Cytotoxicity Assay to monitor cytotoxicity in real time of continues cell culture during 40 hours of the compound treatment was used to screen Tox21 10K library compounds in Hek293 cells. CellTox Green Cytotoxicity Assay is a nonlytic, homogeneous, biofluorescent method to measure cytotoxicity in cell culture after experimental manipulation. The assay system uses a proprietary asymmetric cyanine dye that is excluded from viable cells but preferentially stains the dead cell's DNA. […] Viable cells produce no appreciable increases in fluorescence. Therefore, the fluorescence signal produced by the binding interaction with dead cell DNA is proportional to cytotoxicity.
The mixture of Hek293 cell suspension and reagents were dispensed at 600cells/6 ul/well in 1536-well tissue culture treated black solid bottom plates using a Multidrop dispenser. After the assay plates were incubated at a 37 C/5% CO2 incubator for 5 hours, 23 nL of compounds dissolved in DMSO, positive and negative controls was transferred to the assay plate by a pintool work station. The plates were incubated at 37 C for 40 hours. The fluorescence intensity were measured at 0h, 8h, 16h, 24h, 32h and 40h time points using ViewLux plate reader during compound treatment.
On the % scale 0 is the no-effect control and ±100 the full control effect; potency means the concentration at half of the fitted maximal effect.

In order of rising “activity change” value:
1. CCS(=O)(=O)c1cccnc1S(=O)(=O)NC(=O)Nc1nc(OC)cc(OC)n1  -12.4%
2. CC(C)(C)OO  -12.1%
3. c1ccc(OCC2CO2)cc1 (stereo not given)  -11.7%
4. N#Cc1ccc(O)cc1  -9.99%
5. COP(N)(=S)OC  -9.34%
6. CCOP(=S)(OCC)SCCS(=O)(=O)CC  -8.99%
7. Nc1ccccc1C(=O)Oc1ccc2ccccc2c1  -4.89%
8. Cc1cc(C)cc(OP(=O)(Oc2cc(C)cc(C)c2)Oc2cc(C)cc(C)c2)c1  -2.16%
9. COP(=S)(OC)Oc1cc(Cl)c(Br)cc1Cl  -1.63%
10. CC(C)OC(=S)S  -1.48%
11. CCOCCOC(C)=O  -1.3%
12. NC(=O)c1ccc(N)nc1  -0.925%
13. C=CCOC(N)=O  0.26%
14. CCCCCCCCCBr  0.806%
15. CC(C)OS(C)(=O)=O  2.41%
16. O=[N+]([O-])c1ccc(Oc2ccc(C(F)(F)F)cc2[N+](=O)[O-])cc1  2.72%
17. CC(C)(C)c1ccc(CSc2cnn(C(C)(C)C)c(=O)c2Cl)cc1  5.74%
18. CC[C@H]1C[C@@H]2C[C@H]3c4[nH]c5ccc(OC)cc5c4CCN(C2)[C@@H]13  8.44%
19. CCOP(=S)(OCC)SCS(=O)(=O)C(C)(C)C  9.64%
20. Oc1ccc(C2(c3ccc(O)cc3)c3ccccc3-c3ccccc32)cc1  10.9%
21. CCCCCCCCCCCCCN1CC(C)OC(C)C1 (stereo not given)  11.5%
22. CCc1nn(C)c(C(=O)NCc2ccc(C(C)(C)C)cc2)c1Cl  11.9%
23. COS(=O)(=O)c1ccc(C)cc1  13.1%
24. Oc1ccc(C(=C(Cl)Cl)c2ccc(O)cc2)cc1  18.5%
25. CCc1ccccc1C  19.1%
26. CC(=O)c1ccc(-c2ccccc2)cc1  21.1%
27. ClC1=C(Cl)[C@]2(Cl)[C@H]3[C@H]([C@H]4C=C[C@H]3C4)[C@@]1(Cl)C2(Cl)Cl  22.5%
28. Nc1ccc(Cc2ccc(N)c(Cl)c2)cc1Cl  22.6%
29. Cl/C=C\CCl  24.1%
30. C[C@]12CC[C@H]3[C@@H](CCC4=CC(=O)CC[C@@]43C)[C@@H]1CC[C@@H]2O  27.4%
31. Clc1ccc(-c2ccccc2)cc1  31.1%

In the case of CS(=O)(=O)c1ccc(C(=O)C2C(=O)CCCC2=O)c([N+](=O)[O-])c1, the Potency is reported as 44.4 µM (active).
In the case of ClC1=C(Cl)C2(Cl)C3C(Cl)C(Cl)CC3C1(Cl)C2(Cl)Cl (stereo not given), the Potency is reported as 48.8 µM (active) and 49 µM (active).
For ClC1=C(Cl)C2(Cl)C3C(Cl)C=CC3C1(Cl)C2(Cl)Cl (stereo not given), the Potency was 49.2 µM (active) and 49 µM (active).
For CC(C)Oc1cccc(NC(=O)c2ccccc2C(F)(F)F)c1, the Potency was 19.5 µM (active).
In the case of O=C(O)C1C2CCC(O2)C1C(=O)O (stereo not given), the Potency is reported as “inactive”.

For Cc1c(Cl)c(=O)oc2cc(OP(=O)(OCCCl)OCCCl)ccc12, the “activity change” value was -3.15% [at 35.3 µM, hits give high values].
With O=c1[nH]c2ccccc2n1C1CCN(CCCC(c2ccc(F)cc2)c2ccc(F)cc2)CC1 the “activity change” value was 2.7% [at 35.3 µM, hits give high values].
In the case of Clc1ccc(CCC(Cn2ccnc2)Sc2c(Cl)cccc2Cl)cc1 (stereo not given), the “activity change” value is reported as 15.4% [at 35.3 µM, hits give high values].
With Nc1c(Oc2ccccc2)cc(O)c2c1C(=O)c1ccccc1C2=O the “activity change” value was 7.68% [at 35.3 µM, hits give high values].
